Source: PubChem BioAssay (National Center for Advancing Translational Sciences (NCATS))
SMN2 splice up = increases expression of the SMN2 splice variant; HEK293 SMN2-luciferase splicing reporter, luminescence, 30-36 h; Potency, µM (doses to about 46.1 µM), most hits filed as activators; 210,000 compounds, 2.8% hits; AID 1458; note: nearly all actives have a fitted effect of over 55% in size
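HEK293 cells carry an SMN2 minigene-luciferase reporter in which exon 7 inclusion puts luciferase in frame. Cells were seeded at 2000 cells/well, attached for 10-12 hours, then exposed to compounds for 30-36 hours at 37C before ONE-Glo luminescence.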
Rab9 prom act = activators of Rab9 promoter. Huh7 Rab9 promoter-luciferase reporter, luminescence, 24 h. 320,000 compounds, 2.8% hits. Potency, µM (doses to about 9.22 µM), most hits filed as activators. AID 485297; note: nearly all actives have a fitted effect of over 60% in size
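Stable Rab9-luc Huh7, 1500 cells/well, 2 h settle; cmpd in DMSO, 24 h, 37 °C/5% CO2; luciferase reagent 10 min RT; luminescence.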
NPC1 prom act = activates the NPC1 promoter. Huh7 NPC1 promoter luciferase reporter, 24 h. Potency, µM (titrated, usually from 9.22 µM), most hits filed as activators. 320,000 compounds, 2.4% hits; note: nearly all actives have a fitted effect of over 60% in size
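Huh7 reporter cells (NPC1 promoter driving luciferase) are dosed with compound for 24 h at 37 °C, 5% CO2; luciferase detection reagent is then added and luminescence measured after 10 min at ambient temperature.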
Luc counter = blocks Kinase-Glo luciferase, a counter-screen artifact | 200,000 compounds, 0.28% hits | Q27757 | AID 1379 | Potency, µM (top dose mostly 38.3 µM), hits mostly inhibitors | Kinase-Glo luciferase, ATP luminescence, 8 min; note: nearly all actives have a fitted effect of over 60% in size
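Compound is pinned into ATP-containing buffer (10 uM ATP, imidazole pH 7.2, 7 mM MgCl2). Kinase-Glo luciferase reagent is then added. Light output is recorded following an 8-min room-temperature incubation.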
FLuc counter = inhibits or activates purified firefly luciferase, miR-21 counter-screen | P08659 | purified FLuc, Km substrates, luminescence inhibition | Potency, µM (series often up to 57.5 µM), actives largely listed as inhibitors | 360,000 compounds, 6.9% hits; note: nearly all actives have a fitted effect of over 55% in size
Target sequence (P08659 whole entry, looked up): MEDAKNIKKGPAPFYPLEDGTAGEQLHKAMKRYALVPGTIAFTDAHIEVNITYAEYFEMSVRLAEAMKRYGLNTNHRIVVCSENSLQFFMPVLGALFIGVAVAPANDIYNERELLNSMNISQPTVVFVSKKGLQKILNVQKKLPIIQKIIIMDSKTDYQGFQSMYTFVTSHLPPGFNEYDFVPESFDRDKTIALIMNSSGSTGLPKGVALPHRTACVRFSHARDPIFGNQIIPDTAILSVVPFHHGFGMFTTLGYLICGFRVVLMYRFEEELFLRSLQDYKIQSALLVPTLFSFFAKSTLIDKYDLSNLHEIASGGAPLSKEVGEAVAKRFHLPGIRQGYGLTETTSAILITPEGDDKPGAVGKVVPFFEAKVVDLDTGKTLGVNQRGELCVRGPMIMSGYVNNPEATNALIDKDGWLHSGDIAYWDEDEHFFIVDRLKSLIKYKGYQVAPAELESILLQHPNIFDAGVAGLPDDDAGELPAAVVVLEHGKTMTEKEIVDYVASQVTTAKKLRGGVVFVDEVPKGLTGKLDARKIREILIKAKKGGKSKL
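Biochemical qHTS of compounds, final roughly 60 µM downward over six points, against 10 nM purified firefly luciferase using Km concentrations of substrates (10 uM D-luciferin, 10 uM ATP) in Tris acetate pH 7.5 buffer; luminescence output.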
ELG1 genotoxic = induces genotoxicity in HEK293T cells with luciferase-tagged ELG1 | HEK293T ELG1-luciferase reporter, luminescence, 16 h | Potency, µM (top dose mostly 46 µM), usual class: activators | 330,000 compounds, 1.3% hits; note: nearly all actives have a fitted effect of over 60% in size
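Screening used a luciferase reporter fused to human ELG1 in HEK293T cells. Luminescence was read on a CCD plate imager after 16 hr exposure and 30 min ONE-Glo incubation.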
Large screens that a line does not name were inactive. The list is not random: actives were taken first. Their share in the collection is about 7.4%. Calls come from the whole dose curve; as a rule, active = well fitted curve in the direction sought with a large enough effect; inconclusive = small, poorly fitted or top-dose-only effect, or another doubt; inactive = no such curve, though single readings can be large; an effect the other way counts as inactive or inconclusive.

Cc1ccc(Cn2c(Sc3ncccn3)nc3c2c(=O)[nH]c(=O)n3C)cc1	none
COC(=O)c1nnc(SC)nc1C(=O)OC	none (no result: Rab9 prom act, NPC1 prom act, FLuc counter, ELG1 genotoxic)
CCN(CC)c1ccc(/C=N/NC(=O)Cc2cccs2)c(O)c1	FLuc counter inconclusive, ELG1 genotoxic inconclusive
CCN(CC)C(=O)CSc1nnc2ccc3ccccc3n12	none (no result: SMN2 splice up, Rab9 prom act, NPC1 prom act, Luc counter, ELG1 genotoxic)
COC(=O)c1ccccc1NC(=O)Nc1cccnc1	FLuc counter 15µM
Cc1ccc(C)c(NC(=O)c2ccc3c(=O)n4c(nc3c2)CCC4)c1	Rab9 prom act inconclusive, NPC1 prom act inconclusive, FLuc counter 15µM (no result: SMN2 splice up, Luc counter)
Cc1ccc(N=Nc2c(O)c3ccccc3[nH]c2=O)c(S(=O)(=O)N(C)C)c1	FLuc counter 1.35µM, ELG1 genotoxic inconclusive
CCOc1ccc(-n2c(SCc3ccc(C(=O)OC)o3)nc3c([nH]c4ccccc43)c2=O)cc1	none (no result: SMN2 splice up, Rab9 prom act, NPC1 prom act, Luc counter, ELG1 genotoxic)
Oc1cccc2ccc(SSc3ccc4cccc(O)c4n3)nc12	none (no result: Rab9 prom act, NPC1 prom act, FLuc counter, ELG1 genotoxic)
Cc1ccc(NC(=O)Cn2c(=O)n(CCc3ccccc3)c(=O)c3c4c(sc32)CCCC4)c(C)c1	none (no result: Rab9 prom act, NPC1 prom act, Luc counter, ELG1 genotoxic)
O=C(NCCN1CCOCC1)c1ccc(-c2ccccc2)cc1	none
COc1cccc(C(=O)Nc2nc(C)cs2)c1	SMN2 splice up 11µM, Rab9 prom act 2.5µM, NPC1 prom act 3.2µM, FLuc counter 6.7µM
Cc1nc(SCC(=O)c2cccs2)c2oc3ccccc3c2n1	SMN2 splice up 10µM, Rab9 prom act 4µM, NPC1 prom act inconclusive, FLuc counter 9.5µM, ELG1 genotoxic inconclusive
C=C1C=C(C(F)F)n2ncc(C(=O)NCc3ccccc3C(F)(F)F)c2N1	none (no result: SMN2 splice up, Rab9 prom act, NPC1 prom act, Luc counter, ELG1 genotoxic)
CS/C(N)=N/C(=S)Nc1cccc(Cl)c1	Rab9 prom act inconclusive, NPC1 prom act inconclusive, FLuc counter 19µM (no result: SMN2 splice up, Luc counter)
CCOc1ccc(Nc2nc(-c3sc(N)nc3C)cs2)cc1	NPC1 prom act inconclusive, FLuc counter 15.1µM (no result: SMN2 splice up, Luc counter)
Cc1ccc(Nc2nnc(SCC(=O)NCCN3C(=O)CSC3=O)s2)cc1	SMN2 splice up inconclusive, FLuc counter 8.5µM
O=C(Cc1ccc(Br)cc1)c1ccc(O)cc1O	Rab9 prom act inconclusive, NPC1 prom act 3.16µM, FLuc counter 15.1µM, ELG1 genotoxic inconclusive (no result: SMN2 splice up, Luc counter)
CCC(Cc1ccccc1)NC(=O)c1ccc2nc(N3CCOCC3)sc2c1 (configuration not stated)	none (no result: SMN2 splice up, Luc counter)
O=C(CNC(=O)c1cccc(Br)c1)N/N=C/c1ccc2c(c1)OCO2	FLuc counter 17µM, ELG1 genotoxic inconclusive (no result: SMN2 splice up, Luc counter)
COc1ccc(/C=N/NC(=O)CNC(=O)c2ccc3c(c2)OCCO3)c(C(=O)O)c1OC	FLuc counter 24µM (no result: SMN2 splice up, Luc counter)
O=C(Nc1nccs1)c1cn2ccccc2n1	Rab9 prom act 0.11µM, NPC1 prom act 0.32µM, FLuc counter 1.3µM, ELG1 genotoxic inconclusive (no result: SMN2 splice up, Luc counter)
CCOc1cc(/C=N/N=C2/NC(=O)C(CC(=O)O)S2)ccc1OCc1ccc(Cl)cc1Cl (configuration not stated)	SMN2 splice up inconclusive
Nc1ccc(N(S(=O)(=O)c2ccccc2)S(=O)(=O)c2ccccc2)c(Cl)c1	none (no result: Rab9 prom act, NPC1 prom act, FLuc counter, ELG1 genotoxic)
Cc1cccc(C(=O)Nc2ccc(C(=O)Nc3ccc(O)cc3)cc2)c1	ELG1 genotoxic inconclusive (no result: SMN2 splice up, Luc counter)
COCCNC(=O)CN1C(=O)COc2ccc(S(=O)(=O)N3CCCC3)cc21	none (no result: Rab9 prom act, NPC1 prom act, Luc counter, ELG1 genotoxic)
